Screening data deposited in PubChem by National Center for Advancing Translational Sciences (NCATS).
MCF10A rerep: A quantitative high throughput screen for small molecules that induce DNA re-replication in MCF 10a normal breast cells. MCF 10A DNA re-replication, Hoechst nuclear intensity, 48 h. Potency, µM (highest dose often 46.1 µM), for inactives: top-dose activity, positive = re-replication, usual class: activators. actives 2.9% (n = 350,000). AID 624296, 2012; note: % of control where 0% means no effect; nearly all actives have a fitted effect of over 50% in size
RGS4 inhibitor: Inhibitors of Regulator of G Protein Signaling (RGS) 4: qHTS; Regulator of G-protein signaling 4 (Homo sapiens), P49798; Transcreener GDP fluorescence polarization, RGS4-accelerated GTP hydrolysis; Potency, µM (titrated, usually from 114 µM), for inactives: at the highest dose activity change, negative = inhibition, usual class: inhibitors; actives 0.039% (n = 390,000); AID 504845, 2011; note: % is set by controls: 0 for no effect and ±100 for the full control effect; nearly all actives have a fitted effect of over 75% in size
Target sequence (P49798 whole entry, looked up): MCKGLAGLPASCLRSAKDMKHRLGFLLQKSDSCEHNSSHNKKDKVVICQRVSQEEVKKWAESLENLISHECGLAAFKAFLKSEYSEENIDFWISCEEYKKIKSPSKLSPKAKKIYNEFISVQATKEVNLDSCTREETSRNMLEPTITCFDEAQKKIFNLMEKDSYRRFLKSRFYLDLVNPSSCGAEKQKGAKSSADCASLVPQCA
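MLSMR compounds (23 nl, pin-transferred) preincubated 10 min at room temperature with a 500nM (2x) first reagent, then RGS4 at 900nM (2x) plus Transcreener GDP mix added; fluorescence polarization (620/688 nm) read before and after 90 min at 30 °C.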
KB-V1 MDR tox: qHTS assay for MDR1-selective chemotherapeutics: Primary screen using the drug-selected MDR subline cells KB-V1; actives 3.4% (n = 400,000); AID 1347076, 2019; KB-V1 MDR cells viability, CellTiter-Glo, 72 h; Potency, µM (highest dose often 46.1 µM), most hits filed as cytotoxic; note: % is set by controls: 0 for no effect and ±100 for the full control effect; nearly all actives have a fitted effect of over 60% in size
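Luminescent ATP read-out (CellTiter-Glo, 10 min) measures survival of drug-selected KB-V1 MDR cells after 72 h, 37 degrees C compound exposure. Medium: phenol-red-free DMEM, 10% FBS. Values from fitted concentration-response curves.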
KB-3-1 tox: qHTS assay for MDR1-selective chemotherapeutics: Primary screen using the parental adenocarcinoma cell KB-3-1; KB-3-1 viability, CellTiter-Glo ATP luminescence, 72 h; actives 1.4% (n = 400,000); Potency, µM (doses to about 46.1 µM), most hits filed as cytotoxic; note: % is set by controls: 0 for no effect and ±100 for the full control effect; nearly all actives have a fitted effect of over 60% in size
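Cytotoxicity measured as CellTiter-Glo luminescence after 72 h at 37 C. Compound titrations were pinned onto drug-naive KB-3-1 parental adenocarcinoma cells grown in DMEM with 10% FBS, and normalized data fitted to concentration-response curves.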
PTAP TSG101 blk: qHTS Assay for Iinhibitors of HIV-1 Budding by Blocking the Interaction of PTAP/TSG101 | Potency, µM (highest dose often 115 µM), for the others: at the highest dose activity change, negative = inhibition, hits mostly inhibitors | 340,000 tested, under 10 active | Tumor susceptibility gene 101 protein (Homo sapiens), Q99816 | Fluorescence polarization, FITC-PTAP peptide / Tsg101 binding; active = well fitted inhibition curve with a large enough effect in the main read-out, with a control signal flat, not every such curve was filed as active; inconclusive = small, poorly fitted or top-dose-only effect, or effect the other way, or a change in a side signal; inactive = no such curve, though single readings can be large or run the other way; note: % of control where 0% means no effect
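Fluorescence polarization binding of Tsg101 binding domain (10 uM final) to FITC-labeled PTAP peptide (50 nM final) in HEPES pH 7.5 buffer with NaCl, Tween 20, EDTA, TCEP. Compounds added before peptide; binding 20 min at RT.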
SW480 rereplic: A quantitative high throughput screen for small molecules that induce DNA re-replication in SW480 colon adenocarcinoma cells; SW480 DNA re-replication, Hoechst DNA content imaging, 48 h; Potency, µM (series often up to 46.1 µM), inactives show top-dose re-replication activation, usual class: activators; actives 1.8% (n = 340,000); AID 624297, 2012; note: % of control where 0% means no effect; nearly all actives have a fitted effect of over 55% in size
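Image-based read-out: total Hoechst fluorescence of nuclei (405 nm excitation, 500-530 nm emission), with hits raising the fraction of high-intensity nuclei. SW480 colon cells incubated 48 hr with compounds at 37 C.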
Starred values were filed as active, the others as inactive. Rows were chosen to be rich in hits. Some 6.6% of all compounds tested hit in one or more screens of this group. Unless noted, calls come from the whole dose curve; as a rule, active = well fitted curve in the direction sought with a large enough effect; inconclusive = small, poorly fitted or top-dose-only effect, or another doubt; inactive = no such curve, though single readings can be large; an effect the other way counts as inactive or inconclusive. Potency is the fitted concentration of half-maximal effect.

How did CCn1c(CN2CCCCC2)nc2cc(NC(=O)c3cc(OC)c(OC)c(OC)c3)ccc21 do in these assays?
RGS4 inhibitor: 7.0%; KB-V1 MDR tox: inactive; KB-3-1 tox: inactive

Results for O=C(Nc1ccc(NC(=O)c2sc3ccccc3c2Cl)cc1)c1ccco1 ?
MCF10A rerep: 11.6µM*; RGS4 inhibitor: -45.8%; KB-V1 MDR tox: inactive; KB-3-1 tox: inactive; PTAP TSG101 blk: -1.5%; SW480 rereplic: inconclusive

How did Cn1cnc2c(NCc3ccco3)ncnc21 do in these assays?
MCF10A rerep: 35.7%; RGS4 inhibitor: -2.3%; KB-V1 MDR tox: inactive; KB-3-1 tox: inactive; PTAP TSG101 blk: -4.9%; SW480 rereplic: -44.3%

Results for CCN(Cc1ccccc1)C(=O)C1CCC(CNS(=O)(=O)c2ccc3c(c2)CCCC(=O)N3)CC1 (centres undefined) ?
RGS4 inhibitor: -44.9%; KB-V1 MDR tox: inactive; KB-3-1 tox: inconclusive

How did Oc1ccc(Cl)cc1-c1cc(-c2cccc(Br)c2)n[nH]1 do in these assays?
MCF10A rerep: inconclusive; RGS4 inhibitor: 17.0%; KB-V1 MDR tox: 20.6µM*; KB-3-1 tox: inconclusive; PTAP TSG101 blk: -2.5%; SW480 rereplic: 17.1%

What do the screens show for `CCOCCn1c(CN2CCN(c3ccc(F)cc3)CC2)nc2c1c(=O)n(C)c(=O)n2C`?
MCF10A rerep: 4.9%; RGS4 inhibitor: -20.6%; KB-V1 MDR tox: 9.2µM*; KB-3-1 tox: inconclusive; PTAP TSG101 blk: -3.1%; SW480 rereplic: -3.1%

What do the screens show for `CCOC(=O)c1c(NC(C)=O)c2c3c(sc2n1Cc1cc(C)ccc1C)CCCC3`?
RGS4 inhibitor: 16.4%

Results for COc1cc(/C=C2\SC(=S)N(CCC(=O)Nc3ccccc3)C2=O)cc(OC)c1OC ?
MCF10A rerep: 18.4µM*; RGS4 inhibitor: -13.3%; KB-V1 MDR tox: inactive; KB-3-1 tox: inactive; PTAP TSG101 blk: 5.9%; SW480 rereplic: -55.8%

How did CCc1ccc(C(=O)Nc2ccc(OC)c(S(=O)(=O)N3CCOCC3)c2)cc1 do in these assays?
MCF10A rerep: 16.4%; RGS4 inhibitor: -6.7%; KB-V1 MDR tox: 9.2µM*; KB-3-1 tox: inactive; PTAP TSG101 blk: -3.8%; SW480 rereplic: -0.8%

What do the screens show for `O=[N+]([O-])c1ccc(Cl)c(-c2ccc(/C=N/n3cnnc3)o2)c1`?
MCF10A rerep: 2.4%; RGS4 inhibitor: inconclusive; KB-V1 MDR tox: inactive; KB-3-1 tox: inactive; PTAP TSG101 blk: -8.7%; SW480 rereplic: -8.6%

Results for c1ccc(C2=NC(c3ccccc3)N=C(c3ccccc3)N2)cc1 ?
MCF10A rerep: 13.8%; RGS4 inhibitor: 1.5%; KB-V1 MDR tox: inactive; KB-3-1 tox: inactive; PTAP TSG101 blk: -1.5%; SW480 rereplic: -1.1%

How did O=c1cc(CSc2ncn[nH]2)[nH]c2c(Cl)cccc12 do in these assays?
RGS4 inhibitor: 12.1%; KB-V1 MDR tox: inactive; KB-3-1 tox: inactive

How did O=C(Cc1ccccc1)NC(c1ccco1)c1cc(Cl)c2cccnc2c1O (centres undefined) do in these assays?
KB-V1 MDR tox: inactive; KB-3-1 tox: inactive

How did Cc1cnc(C(=O)Nc2nc(-c3ccccc3)cs2)cn1 do in these assays?
MCF10A rerep: -3.6%; RGS4 inhibitor: 13.8%; KB-V1 MDR tox: 23.1µM*; KB-3-1 tox: inactive; PTAP TSG101 blk: -0.7%; SW480 rereplic: -12.2%

How did CCC(Sc1nc2sc(C(=O)OC)c(C)c2c(=O)n1N)C(=O)NCC1CCCO1 (centres undefined) do in these assays?
MCF10A rerep: -10.7%; RGS4 inhibitor: -10.6%; KB-V1 MDR tox: 16.4µM*; KB-3-1 tox: inactive; SW480 rereplic: -7.1%
